# Laboratory results published in PubChem BioAssay AID686979 (National Center for Advancing Translational Sciences (NCATS), 2013).
# Screen size: about 420,000 compounds; about 50,000 (12%) were called active. Another 26% or so got no clear call; they are omitted. The entries come from a sample that favours actives as a whole. Values without a mark were called inactive. The call rests on the fitted dose curve; in most records, active means well fitted inhibition curve with a large enough effect; inconclusive means small, poorly fitted or top-dose-only effect; inactive means flat fitted curve, though single readings scatter.
# Assay: qHTS for Inhibitors of human tyrosyl-DNA phosphodiesterase 1 (TDP1): qHTS in cells in presence of CPT; further: nearly all actives have a fitted effect of over 55% in size
# Conditions: chicken DT40 Tdp1-/-;hTDP1 cells + 20 nM CPT, ATP luminescence, 48 h; series mostly up to 46.2 µM; activity change, negative = growth inhibition: at the top concentration
# Procedure, shortened: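 Chicken DT40 Tdp1-/- cells stably complemented with human TDP1 were seeded at 400 cells/well in medium containing 20 nM camptothecin, exposed to pin-transferred compounds, and grown at 37 °C for at least 48 hr. Viability was read as ATP luminescence.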
# On the % scale 0 is the no-effect control and ±100 the full control effect; potency means the concentration at half of the fitted maximal effect.
SMILES,"activity change, negative = growth inhibition",Potency
COc1ccc(CCC(=O)Nc2ccc(Cl)c(S(=O)(=O)N3CCOCC3)c2)cc1OC,,23.1 µM (active)
O=C(C1CCCO1)N1CCN(S(=O)(=O)c2ccc(Br)cc2)CC1 (stereo not drawn),-5.03%,
CC(C)COc1ccc(C(=O)OCC(=O)NCCC2=CCCCC2)cc1,-14.1%,
CN1CCC(N(C)S(=O)(=O)c2ccc(NC(=O)c3cccc(C#N)c3)cc2)CC1,-9.95%,
Cn1c(SCC(=O)C(C)(C)C)nnc1-c1ccccn1,-0.85%,
COC(=O)C(C)n1cnc2c(nnn2-c2ccc(F)cc2)c1=O (stereo not drawn),-5.18%,
CCOc1cc(N2CCOCC2)c(OCC)cc1NC(=O)c1ccc(C)s1,,9.2 µM (active)
COc1ccc2[nH]c3ccc(OC)cc3c2c1,,inactive
CCc1ccc(NC(=O)c2sc3nc4c(cc3c2N)CN(CC)CC4)cc1,,23.1 µM (active)
CN(CC(=O)NCCN1CCOCC1)S(=O)(=O)c1ccc(F)cc1,-5.45%,
COc1ccccc1C(=O)N[C@@H]1c2ccccc2C2(CCN(C(=O)c3csnn3)CC2)[C@H]1OC,-8.07% [at 9.04 µM],
Cc1cccc(OCC(=O)NCCNC(=O)c2cccnc2)c1,-1.32%,
Cc1cc(C)cc(NS(=O)(=O)c2ccc(F)cc2)c1,-0.189%,
CCN1CCN(c2nc(Nc3cccc(F)c3)nc(N)c2[N+](=O)[O-])CC1,-19.7%,
CC(=O)c1cccc(NC(=O)Nc2ccc(C)cc2)c1,4.63%,
O=C(/C=C/c1ccc(Cl)cc1)Nc1ccc(S(=O)(=O)Nc2ncccn2)cc1,-4.33%,
CCN1C(=O)c2ccccc2Sc2ccc(NC(=O)Cc3ccc(OC)cc3)cc21,-3.35%,
CSc1nc(Nc2ccc(F)cc2)cc(-c2ccccc2)n1,,14.6 µM (active)
Cc1c(Cl)cccc1NC(=S)NCC(O)c1ccccc1 (stereo not drawn),4.14%,
COc1ccc(CCOC2OC(CO)C(OC(=O)/C=C/c3ccc(O)c(OC)c3)C(O[C@H]3O[C@@H](C)[C@H](O)[C@@H](O)[C@H]3O)C2O)cc1O (stereo partly drawn),8.7%,
CCCC(=O)Nc1ncnc2c1ncn2[C@@H]1O[C@@H]2OP(=O)(O)OC[C@H]2[C@H]1OC(=O)CCC,3.57%,
O=C(O)c1ccc(/C=C2\SC(=S)N(NC(=O)c3ccc(Br)cc3)C2=O)cc1,-6.8%,
COc1ccc(-c2cc(C(F)(F)F)n3nc(-c4ccccc4)cc3n2)cc1OC,,10.3 µM (active)
COc1ccc(OCc2cccc(C(=O)N3CCCC3)c2)cc1,-16.4%,
CSc1ncccc1C(=O)NCC(c1ccco1)N1CCCCC1 (stereo not drawn),1.81%,
CCCCCCCCCCOC(=O)Cn1c(COc2cccc(OC)c2)[n+](C)c2ccccc21,,2.31 µM (active)

SMILES,"activity change, negative = growth inhibition",Potency
CC1=CC(C)(C)NC(=S)N1c1ccccc1,,20.6 µM (active)
Cc1csc(NC(=O)c2ccc(-c3ccc(Cl)cc3Cl)o2)n1,,9.2 µM (active)
C#CC(C)(C)NC(=O)CSc1nc2c(c(=O)n(C)c(=O)n2C)n1CCCC,-13%,
CN(Cc1ccccc1)C(=O)CCc1ccccc1,-7.13%,
Nc1ccc(S(=O)(=O)NC(=O)c2ccccc2)cc1,,inactive
O=c1c(-c2ccccc2)coc2c(CN3CCOCC3)c(O)ccc12,-10.7%,
CC(=O)c1ccc(NC(=O)c2cc(-c3cccs3)on2)cc1,4.84%,
Cc1ccc2c(N)c(C(=O)c3ccccc3)sc2n1,-24.8%,
COc1ccc(C)cc1S(=O)(=O)Nc1cc2c3c(c1)CCC(=O)N3CCC2,-11.1%,
O=C(NCCc1nnc2ccc(SCC(=O)N3CCOCC3)nn12)c1ccccc1,19.8%,
COCCn1c(SCC(=O)Nc2ccccc2F)nc2c(c1=O)SCC2,-16.1%,
CN(C(=O)CSc1nnc(C2CC2)n1C)C1CCCc2ccccc21 (stereo not drawn),-12.5%,
CN(c1ccccc1)S(=O)(=O)c1ccc(C(=O)N2CCN(c3ccccc3Cl)CC2)cc1,,23.1 µM (active)
O=C(CSc1ccc(-c2ccc(-n3cccn3)cc2)nn1)Nc1ccc([N+](=O)[O-])cc1,3.07%,
CCN1CCN(Cc2nc3c(c(=O)n(C)c(=O)n3C)n2CC(=O)c2ccccc2)CC1,-4.17%,
COc1cc(OC)nc(NC(=O)CCl)n1,,14.6 µM (active)
COc1ccc(C(=NN)c2ccc(OC)cc2)cc1,4.73%,
CCOC(=O)c1nn(-c2ccccc2F)c2nc(Nc3ccccc3)cc(=O)n12,-11%,
COc1ccc(CCNC(=O)CCCn2c(=O)c3ccccc3n(Cc3ccc(C)cc3)c2=O)cc1OC,,23.1 µM (active)
COC(=O)c1ccc(Cc2ccccc2)o1,3.76%,
O=C(O)CN(Cc1ccco1)S(=O)(=O)c1ccc(F)cc1,2.84%,
CN(CC(=O)Nc1ccc(F)c(F)c1F)C(=O)C1CC(=O)N(C2CCCC2)C1 (stereo not drawn),-10%,
CCCS(=O)(=O)NC(=O)C1(C)CCCN(C(=O)c2cccs2)C1 (stereo not drawn),9.56%,
NNC(=O)c1ccc(Cl)cc1Cl,2.28%,
Cc1csc[n+]1CCC1CCCCC1,,20 µM (active)
CCOC(=O)C1(S(=O)(=O)c2ccc(Cl)cc2)CCN(Cc2ccccc2)CC1,-27.7%,

SMILES,"activity change, negative = growth inhibition",Potency
CC(=O)N1CCc2cc(Br)cc(S(=O)(=O)CCC(=O)NCCc3ccc(Cl)cc3)c21,-6.18%,
COc1ccc(NC(=O)N2CC3(CCN(C(=O)c4cccn4C)CC3)C2)cc1,-10.5%,
COc1cc(/C=N/O)cc(Br)c1OCc1cccc(Cl)c1,-6.06%,
CC(C)CCOc1ccc(C(=O)Nc2cc(S(=O)(=O)N3CCOCC3)ccc2N2CCOCC2)cc1,,9.2 µM (active)
Cc1nc2sc(C(c3ccco3)N3CCOCC3)c(O)n2n1 (stereo not drawn),-5.57%,
O=C(C=CC(=O)Nc1ccc(F)cc1F)Nc1ccc(F)cc1F,4.15%,
Cc1ccc(-n2nc(CO)c(C(=O)NCCc3ccccc3)n2)cc1,8.8%,
NC(=O)c1nsc(C(=O)N(CCCN2CCOCC2)C(C(=O)NC2CCCCC2)c2ccc(Cl)cc2)c1N (stereo not drawn),2.27%,
Cn1c(=S)sc2ccc3ccccc3c21,-11.6%,
Cc1cccc(NS(=O)(=O)c2cc(Cl)ccc2Cl)n1,16.8%,
CN(c1ccc(O)cc1)c1nc(-c2cccnc2)cs1,-24.2%,
NC(=O)C1(Nc2ccccc2Cl)CCCC1,1.03%,
Cc1ccccc1-n1cc(CNC(=O)C2CCC(=O)N(C3CC3)C2)cn1 (stereo not drawn),-20.8%,
COc1ccccc1NC(=O)N(O)C1(C#N)CCCCC1,5.21%,
COc1ccccc1Cn1c(CO)nc2ccccc21,-7.97%,
Cc1ccc(C)c(-c2nnc(NC(=O)CS(=O)(=O)c3ccccc3)o2)c1,,11.6 µM (active)
CCOC(=O)N1CCC(NC(=O)CCc2ccccc2)CC1,-3.28%,
CCS(=O)(=O)C1=NSC2=NC(=O)/C(=C\c3ccc(OS(=O)(=O)c4ccccc4)cc3)C(=N)N21,-10.9%,
O=C(O)CCC(=O)NCc1ccc(C(=O)O)cc1,5.55%,
c1cnc(Nc2nc(-c3ccc4ccccc4c3)cs2)nc1,,29.1 µM (active)
Cc1ccccc1CSc1nc(-c2ccccc2)nc2c1Cc1c(CO)cnc(C)c1O2,6.78%,
C#CCN(C[C@H]1[C@H](OC(=O)NC2CCCC2)[C@H](OC(=O)NC2CCCC2)C[C@H]2C(=O)N(c3ccccc3)C(=O)[C@@H]12)S(=O)(=O)c1ccc(C)cc1,-3.61%,
O=C(O)c1ccccc1-c1ccccc1C(=O)Nc1ccccc1Br,-10.4%,
Cc1cc(NC(=O)c2ccc(F)cc2)ccc1NC(=O)c1ccco1,-1.79%,
COc1ccc2c(c1)c1nc3n(c(=O)c1n2CC(=O)Nc1ccccc1)CCS3,0.0881%,
CCc1nn(CC(=O)Nc2cccc(C)c2C)c(=O)c2cc3sccc3n12,-1.63%,

SMILES,"activity change, negative = growth inhibition",Potency
COc1ccc(NC(=O)C(=O)NCC(=O)Nc2cccc(C(F)(F)F)c2)cc1,15.1%,
Cc1ccc(C(=O)Nc2ccn(C)n2)cc1,6.62%,
CS(=O)(=O)Nc1ccccc1C(=O)OCC(=O)NC1CC1,-21.4%,
Cc1ccc(N2C(=O)CC(Sc3ncn[nH]3)C2=O)cc1 (stereo not drawn),,5.17 µM (active)
COc1ccc(NC(=S)N2CCCC(CO)C2)c(OC)c1 (stereo not drawn),-6.69%,
Cc1ccccc1NC(=O)c1ccccc1NS(=O)(=O)c1cccc2cccnc12,6.92%,
CCOC(=O)C1CCN(C(c2cc3cc(C)cc(C)c3[nH]c2=O)c2nnnn2C2CCCCC2)CC1 (stereo not drawn),-25.1%,
Cc1nc2cc(NC(=O)NCc3ccccc3)ccc2o1,-25.7%,
COc1cccc(NC(=O)CN(C)CC(=O)c2c(N)n(Cc3ccccc3)c(=O)n(C)c2=O)c1,-2.74%,
COc1ccc(Cl)cc1NC(=O)CN(C)CC(=O)Nc1ccc2c(c1)OCO2,-29.4%,
Cc1ccc(C(=O)N2CCCC(c3ccccc3)=N2)cc1,1.43%,
NC(=O)Cn1nc([N+](=O)[O-])nc1Oc1ccc(Br)cc1,-25.2%,
COc1ccc2[nH]c(C(=O)N3CCN(C)CC3)c(C)c2c1,16.8%,
CC(OC(=O)CN1C(=O)C2CCCCC2C1=O)C(=O)Nc1ncc(Cl)cc1Cl (stereo not drawn),-15.3%,
COC(=O)c1ccc(CNC(=O)c2ccc3oc(C(C)C)nc3c2)cc1,-27.4%,
CC(C)Cn1cnc2c1c(=O)n(CC(=O)NN)c(=O)n2Cc1ccccc1,-2.23%,
CC1CCC2(CC1)NC(=O)N(CC(=O)NCc1ccco1)C2=O (stereo not drawn),2.42%,
Cc1ccc(C2CC(c3cccc(C)c3)n3nc(N)nc3N2)cc1 (stereo not drawn),-24.1%,
COc1ccc(NC(=O)C(c2ccccc2)N2Cc3ccccc3C2=O)cc1 (stereo not drawn),-17.9%,
COc1ccc(C(CC(=O)c2ccccc2)S(=O)(=O)c2ccccc2)cc1 (stereo not drawn),,23.1 µM (active)
COc1ccc(OC)c(C(=O)c2ccc(Cl)cc2)c1,2.77%,
CCN(CC)C(=O)[C@H]1C[C@H](CC(=O)NCC23CC4CC(CC(C4)C2)C3)C(=O)N2CCc3c([nH]c4cc(CCC(=O)N(C)C)ccc34)[C@]12C,,20.6 µM (active)
CCCc1ccc(OCc2ccc(C(=O)N/N=C/c3cccc([N+](=O)[O-])c3)o2)c(OC)c1,,8.2 µM (active)
COc1cccc(N2CC(C(=O)NCc3n[nH]c(=O)c4ccccc34)CC2=O)c1 (stereo not drawn),-27.9%,
Cc1ccc(CC(=O)Nc2ccc(OC(F)F)c(Cl)c2)cc1C,-0.622%,
